Assay outcomes deposited in PubChem BioAssay by National Center for Advancing Translational Sciences (NCATS).
An excerpt weighted towards active compounds, which were near 18% of everything screened.
VDR inh: Inhibitors of the vitamin D receptor (VDR): qHTS | Potency, µM, most hits filed as inhibitors | 400,000 compounds, 0.93% hits | VDR-SRC2-3 peptide fluorescence polarization, 2 h | AID 504847, 2011 | Vitamin D3 receptor (Homo sapiens), P11473
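Two reagent solutions held at 4 deg C in the dark were dispensed, compounds pinned at 23 nl, and the mixture incubated 2 h at room temperature. Read-out: fluorescence polarization of VDR–SRC2-3 peptide binding.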
PLK1 PBD inh: qHTS for Inhibitors of PLK1-PDB (polo-like kinase 1 - polo-box domain): Primary Screen | Serine/threonine-protein kinase PLK1 (Homo sapiens), P53350 | Plk1 PBD binding of FITC phosphopeptide, fluorescence polarization | Potency, µM, actives largely listed as inhibitors | 360,000 compounds, 2.8% hits | AID 720504, 2013; note: series mostly up to about 57 µM; nearly all actives have a fitted effect of over 65% in size
TDP1 cell CPT: qHTS for Inhibitors of human tyrosyl-DNA phosphodiesterase 1 (TDP1): qHTS in cells in presence of CPT; chicken DT40 Tdp1-/-;hTDP1 cells + 20 nM CPT, ATP luminescence, 48 h; 420,000 compounds, 12% hits; Potency, µM (titrated, usually from 46.2 µM), usual class: inhibitors; note: nearly all actives have a fitted effect of over 55% in size
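Chicken DT40 Tdp1-/- cells stably complemented with human TDP1 were seeded at 400 cells/well in medium containing 20 nM camptothecin, exposed to pin-transferred compounds, and grown at 37 °C for at least 48 hr. Viability was read as ATP luminescence.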
TDP1 block: qHTS Assay for Inhibitors of Tyrosyl-DNA Phosphodiesterase (TDP1); Potency, µM (titrated, usually from 130 µM), most hits filed as inhibitors; recombinant TDP1, AlphaScreen DNA substrate cleavage; 350,000 compounds, 0.28% hits; note: nearly all actives have a fitted effect of over 40% in size
Target sequence (Q9NUW8 whole entry, looked up): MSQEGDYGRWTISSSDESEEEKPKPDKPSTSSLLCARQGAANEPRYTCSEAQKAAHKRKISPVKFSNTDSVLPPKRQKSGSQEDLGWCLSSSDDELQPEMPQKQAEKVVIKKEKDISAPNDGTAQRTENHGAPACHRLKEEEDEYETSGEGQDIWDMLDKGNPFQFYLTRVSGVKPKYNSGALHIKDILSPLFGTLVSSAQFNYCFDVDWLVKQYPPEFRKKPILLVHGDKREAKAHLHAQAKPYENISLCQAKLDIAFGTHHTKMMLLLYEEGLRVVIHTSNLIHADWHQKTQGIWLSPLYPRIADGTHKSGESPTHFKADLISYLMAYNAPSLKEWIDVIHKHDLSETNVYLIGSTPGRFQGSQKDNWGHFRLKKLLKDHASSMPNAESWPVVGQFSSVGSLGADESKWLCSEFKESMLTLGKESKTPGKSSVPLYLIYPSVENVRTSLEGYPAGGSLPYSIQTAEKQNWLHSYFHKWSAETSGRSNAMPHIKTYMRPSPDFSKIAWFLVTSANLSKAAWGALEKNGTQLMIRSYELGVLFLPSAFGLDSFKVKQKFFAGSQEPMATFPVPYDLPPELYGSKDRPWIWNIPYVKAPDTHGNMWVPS
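Recombinant E. coli-expressed Tdp1 (1 nM) preincubated with compound 15 min at RT, then 5'-biotin/3'-phosphotyrosine-FITC DNA substrate (15 nM) added for 5 min. AlphaScreen beads (10 ug/ml) added, 10 min RT; tyrosine-FITC cleavage read as signal loss.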
DT40 TDP1 no CPT: qHTS for Inhibitors of human tyrosyl-DNA phosphodiesterase 1 (TDP1): qHTS in cells in absence of CPT; DT40 Tdp1-/- hTDP1 cells, no CPT, ATP luminescence, 48 h; Potency, µM (highest dose often 46.2 µM), actives largely listed as inhibitors; 420,000 compounds, 15% hits; note: nearly all actives have a fitted effect of over 55% in size
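A cellular qHTS used chicken DT40 cells lacking endogenous Tdp1 but carrying stably transfected human TDP1. Compounds were applied without camptothecin, and cell growth kinetics were judged by ATP-dependent luminescence after ≥48 hr.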
KAT2A inh: qHTS Assay for Inhibitors of GCN5L2 | GCN5L2 HAT assay, ThioGlo1 CoA-SH fluorescence | Potency, µM (highest dose often 58.9 µM), usual class: inhibitors | 390,000 compounds, 0.21% hits | AID 504327, 2011
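GCN5L2 (20 nM) in 50mM HEPES pH 7.5, 0.1mM EDTA, 0.01% Tween-20 preincubated 15 min with compounds at room temperature. Reaction started with H3(1-25) 75uM, acetyl-CoA 70uM, ThioGlo1 50uM; CoA-thiol fluorescence (Ex340/Em540) read at 0 and 20 min.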
Of the large screens only hits and unclear results are named; the others gave an inactive call. Calls come from the whole dose curve; as a rule, active = well fitted curve in the direction sought with a large enough effect; inconclusive = small, poorly fitted or top-dose-only effect, or another doubt; inactive = no such curve, though single readings can be large; an effect the other way counts as inactive or inconclusive.

Cc1ccccc1CN1C(=O)/C(=C\c2ccc(C(=O)NCCN3CCOCC3)cc2)Sc2ccccc21	TDP1 cell CPT inconclusive, DT40 TDP1 no CPT inconclusive
CCOC(=O)C1=NO[C@@]2(C=C(Br)C3(OCCCO3)[C@H]3O[C@H]32)C1	none (no result: VDR inh, PLK1 PBD inh, TDP1 cell CPT, DT40 TDP1 no CPT, KAT2A inh)
Cc1oc2cc3oc(=O)c(CCC(=O)NCCCN4CCCC4=O)c(C)c3cc2c1C	TDP1 cell CPT 15µM, DT40 TDP1 no CPT inconclusive (no result: TDP1 block)
O=C(O)c1c2c(nc3ccccc13)/C(=C/c1ccc(O)cc1)CC2	PLK1 PBD inh 19µM, TDP1 block inconclusive, KAT2A inh inconclusive
O=c1cc(C(F)(F)F)[nH]c2c(C(F)(F)F)cccc12	TDP1 cell CPT 18µM, DT40 TDP1 no CPT 16µM
COC(=O)C1CCc2c(ccc3c2CCCC3)C1=O (stereo not given)	none (no result: TDP1 block, KAT2A inh)
COc1cc(OC)cc(-c2c(C#Cc3ccsc3)c3cc(-c4cnc(OC)nc4)ccc3n2C)c1	TDP1 cell CPT 16.4µM, DT40 TDP1 no CPT inconclusive
CN(C)CCN(C(=O)CCS(=O)(=O)c1ccccc1)c1nc2c(F)cccc2s1	PLK1 PBD inh inconclusive
Cc1noc(C)c1S(=O)(=O)Nc1ccc(C#N)cc1	none
O=C(CCS(=O)(=O)c1ccc2c(c1)NC(=O)CS2)NCCc1ccc(Cl)cc1	VDR inh inconclusive, PLK1 PBD inh 17µM, TDP1 cell CPT inconclusive, DT40 TDP1 no CPT inconclusive
O=C(c1cc2ncc(Br)cn2n1)N1CCOCC1	none
CCc1cc(Cn2nc(-c3ccccc3)cc2C(=O)NCc2cccc(Br)c2)on1	TDP1 cell CPT inconclusive, DT40 TDP1 no CPT 16µM
COc1ccccc1C(=O)Nc1nnc(SCc2cc(=O)n3ccc(C)cc3n2)s1	none (no result: PLK1 PBD inh)
Cn1cnc(S(=O)(=O)N2CCCCC2c2cc(C(=O)Nc3ccc(F)c(Cl)c3)no2)c1 (stereo not given)	TDP1 cell CPT inconclusive, DT40 TDP1 no CPT inconclusive (no result: VDR inh, TDP1 block, KAT2A inh)
CCOC(=O)c1ccc(N2C(=O)c3n[nH]c(-c4cccs4)c3C2c2ccc(CC)cc2)cc1 (stereo not given)	TDP1 cell CPT 15µM, DT40 TDP1 no CPT 12µM (no result: PLK1 PBD inh)
CCN1C(=O)C(CC(=O)Nc2ccc(OC)cc2)N(CCCN2CCN(c3ccc(F)cc3)CC2)C1=S (stereo not given)	TDP1 cell CPT 23µM, DT40 TDP1 no CPT 13µM
Cc1nn(-c2ccccc2)c2c1C(c1ccccc1)C(C#N)=C(N)O2 (stereo not given)	PLK1 PBD inh 27µM, TDP1 cell CPT inconclusive, DT40 TDP1 no CPT inconclusive
COc1ccc(C(=O)N/N=C/c2ccc(OC)c(CN3CCN(c4ccc(F)cc4)CC3)c2)cc1	TDP1 cell CPT inconclusive, DT40 TDP1 no CPT inconclusive
COc1cccc(Cn2c(=O)c(C)nc3cnc(N(C)C)nc32)c1	TDP1 cell CPT 16µM, DT40 TDP1 no CPT inconclusive (no result: PLK1 PBD inh, TDP1 block)
CCc1nc2c(OCc3ccccc3C)cccn2c1N(C)C(=O)C1CC1	TDP1 cell CPT inconclusive, DT40 TDP1 no CPT 23µM (no result: VDR inh, TDP1 block, KAT2A inh)
CCOc1ccc(N2C(=O)Nc3ccccc3C2(O)C(=O)N2CCN(c3ccccn3)CC2)cc1 (stereo not given)	TDP1 cell CPT inconclusive
COc1cc(Cl)c(C)cc1NC(=O)CC(c1ccc(F)cc1)N1Cc2ccccc2C1=O (stereo not given)	TDP1 cell CPT 23µM, DT40 TDP1 no CPT 18µM (no result: PLK1 PBD inh)
O=C(COC(=O)c1ccc(Br)o1)Nc1cccc(S(=O)(=O)N2CCCCCC2)c1	none
CCc1cc(SC#N)cc(C)c1NC(=O)CCl	VDR inh 79µM, PLK1 PBD inh 12µM, TDP1 cell CPT 1.5µM, DT40 TDP1 no CPT 1.6µM
CC(=O)N1CCC[C@H]1C(=O)NCC1Cc2cc(Cl)cc(-c3ccc4[nH]ccc4c3)c2O1 (stereo not given in full)	DT40 TDP1 no CPT inconclusive (no result: VDR inh, PLK1 PBD inh, TDP1 block, KAT2A inh)
CCCn1ccc2c(OCC(=O)Nc3ccc(F)cc3F)cccc2c1=O	TDP1 cell CPT 16µM, DT40 TDP1 no CPT inconclusive (no result: PLK1 PBD inh)
Cn1c(=O)c2c(-c3ccccc3)n3c4ccccc4nc(-c4ccccc4)c3c2n(C)c1=O	TDP1 cell CPT inconclusive, DT40 TDP1 no CPT 15µM (no result: PLK1 PBD inh)
Cc1onc(-c2ccccc2)c1CNC(=O)Nc1ccc(C(F)(F)F)cc1	TDP1 cell CPT inconclusive, DT40 TDP1 no CPT 16.4µM
COc1ccc(NC(=O)CC2C(=O)N(C)C(=S)N2CCc2ccc(F)cc2)cc1 (stereo not given)	TDP1 cell CPT inconclusive, DT40 TDP1 no CPT inconclusive
CCOc1ccccc1C(=O)Nc1cccc(-c2ccc(N3CCOCC3)nn2)c1	TDP1 cell CPT inconclusive, DT40 TDP1 no CPT 16.4µM, KAT2A inh inconclusive (no result: TDP1 block)
CCOC(=O)c1sc(N)c(C(=O)Nc2ccccc2)c1C	VDR inh inconclusive, PLK1 PBD inh 9.5µM, TDP1 cell CPT inconclusive, DT40 TDP1 no CPT inconclusive
CC1CN(CC(=O)Nc2ccccc2Sc2ccccc2)CC(C)O1 (stereo not given)	TDP1 cell CPT 23µM, DT40 TDP1 no CPT 23µM
